Measured values published in PubChem BioAssay (NCATS).
Results filed as inconclusive are left out. Active and inactive are the calls of the source. Unless noted, the call rests on the fitted dose curve; in most records, active means well fitted curve in the direction sought with a large enough effect; inconclusive means small, poorly fitted or top-dose-only effect, or another doubt; inactive means no such curve, though single readings can be large; an effect the other way counts as inactive or inconclusive.

Columns and labels:
[1] = KB-3-1 P-gp reporter qHTS against the NCATS DSHEA and TCM libraries (AID 1919975); further: 0% is about no effect
Method in brief: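 KB-3-1 parental line, 1536-well qHTS: cells seeded, ~4 h attachment, pintool compound addition, ~72 h at 37C, then CellTiter-Glo, 30 min RT, luminescence. Concentration-response format.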

[2] = target: Cytochrome P450 1A2 (Homo sapiens) (UniProt P05177); experiment: qHTS for inhibitors of CYPIA2 against the NCATS DSHEA and TCM libraries (AID 1919976);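 further: light from luciferin formed by CYP1A2 from a pro-luciferin substrate; on the % scale 0 is the no-effect control and ±100 the full control effect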
Method in brief: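 Furafylline served as the plate control. Compounds met CYP1A2 and pro-luciferin substrate 15 min before NADPH regeneration solution (1x) was added; after 30-45 min at RT, P450-Glo reagent was added for 30 min and luminescence was measured.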

[3] = qHTS Counterscreen for compound interference against the NCATS DSHEA and TCM libraries (AID 1919978); details: firefly luciferase detection reagent interference, luminescence;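 further: compounds preincubated with 1 µM D-luciferin or buffer before detection reagent; % of control where 0% means no effect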
Method in brief: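 Compounds, titrated from 19.5 nM to 39.8 uM final, were pinned onto 1 uM D-luciferin or plain 100 mM potassium phosphate. After 15 min at room temperature, luciferin detection reagent was added for 30 min before the luminescence read.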

[4] = Dual reporter qHTS for agonist of Pregnane X Receptor (hPXR) against the NCATS DSHEA and TCM libraries: Fluorescence readout (AID 1920058); further: 0% is about no effect
Method in brief: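 In this qHTS counter-read, reporter-bearing HepG2 cells in charcoal-stripped serum received substances for approximately 24 h before viability was assessed fluorometrically with CellTiter-Fluor.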

[5] = target: Nuclear receptor subfamily 1 group I member 2 (Homo sapiens) (UniProt O75469); experiment: Dual reporter qHTS for agonist of Pregnane X Receptor (hPXR) against the NCATS DSHEA and TCM libraries: Luminescence readout (AID 1920059); further: 0% is about no effect
Method in brief: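 Luminescent PXR reporter read (ONE-Glo) after a CellTiter-Fluor viability read, following 24 h, 37C treatment of HepG2 cells stably carrying hPXR-Luc.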

[6] = target: Nuclear receptor subfamily 1 group I member 2 (Homo sapiens) (UniProt O75469); experiment: Dual reporter qHTS for antagonist of Pregnane X Receptor (hPXR) against the NCATS DSHEA and TCM libraries: Luminescence Readout (AID 1920060);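 further: HepG2 cells carrying hPXR luciferase reporter stimulated with rifampicin at 2 µM; 0% is about no effect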
Method in brief: (§1)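 hPXR-Luc HepG2 cells exposed 24 h at 37 C to compounds with 2 uM rifampicin in antagonist mode; luciferase luminescence measured by ONE-Glo, with CellTiter-Fluor viability read beforehand.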

[7] = Dual reporter qHTS for antagonist of Pregnane X Receptor (hPXR) against the NCATS DSHEA and TCM libraries: Fluorescence Readout (AID 1920061); further: 0% is about no effect
Method in brief: as §1

[8] = qHTS for identification of novel therapeutic agents for treatment of microphthalmiaassociated transcription factor (MiT) renal cell carcinoma (RCC) (AID 1963991); details: CellTiter-Glo, 48 h, stronger effect = lower value
Method in brief: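 Three TFE3-fusion RCC lines (UOK109, UOK124, UOK145), 500 cells/well in complete medium, were treated with MIPE 4.0 compounds for 48 hours at 37 C. Viability was by CellTiter-Glo luminescence, normalized to DMSO (100%) and empty wells (0%); curves fitted over 11 concentrations.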

[9] = qHTS profiling for inhibitors of Plasmodium falciparum proliferation (AID 504749);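 further: 0% = DMSO vehicle and full inhibition = artemisinin control; nearly all actives have a fitted effect of over 60% in size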; details: P. falciparum in erythrocytes, SYBR Green DNA, 72 h, at 28.7 µM (top of the series)
Method in brief: (§2)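 In a 72 h erythrocytic culture (37 C, humidified, 5% CO2) at 2.5% hematocrit and 0.3% starting parasitemia, compounds were tested; SYBR Green I in detergent lysis buffer stained parasite DNA overnight.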

3D7 = experiment: as above; details: P. falciparum in erythrocytes, SYBR Green DNA, 72 h; series mostly up to 28.7 µM
Method in brief: as §2

7G8 = experiment: as above; details: P. falciparum in erythrocytes, SYBR Green DNA, 72 h; series mostly up to 28.7 µM
Method in brief: as §2

AA1029 = experiment: as above; details: P. falciparum in erythrocytes, SYBR Green DNA, 72 h; series mostly up to 28.7 µM
Method in brief: as §2

AS120 = experiment: as above; details: P. falciparum in erythrocytes, SYBR Green DNA, 72 h; series mostly up to 28.7 µM
Method in brief: as §2

ATS189 = experiment: as above; details: P. falciparum in erythrocytes, SYBR Green DNA, 72 h; series mostly up to 28.7 µM
Method in brief: as §2

ATS95 = experiment: as above; details: P. falciparum in erythrocytes, SYBR Green DNA, 72 h; series mostly up to 28.7 µM
Method in brief: as §2

C2A = experiment: as above; details: P. falciparum in erythrocytes, SYBR Green DNA, 72 h; series mostly up to 28.7 µM
Method in brief: as §2

CP185 = experiment: as above; details: P. falciparum in erythrocytes, SYBR Green DNA, 72 h; series mostly up to 28.7 µM
Method in brief: as §2

CP191 = experiment: as above; details: P. falciparum in erythrocytes, SYBR Green DNA, 72 h; series mostly up to 28.7 µM
Method in brief: as §2

CP192 = experiment: as above; details: P. falciparum in erythrocytes, SYBR Green DNA, 72 h; series mostly up to 28.7 µM
Method in brief: as §2

[10] = qHTS drug screen for cell cycle checkpoint inhibitors in PARPi-resistant BRCA-mutant ovarian cancer cell lines. (AID 1963452; calls by dose curve; further: potency means the concentration at half of the fitted maximal effect); details: PEO1/OlaR viability, CellTiter-Glo luminescence, 96 h; for Z-AUC: stronger effect = lower value
Method in brief: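 PEO1, PEO4 and PEO1/OlaR ovarian cancer cells, 600 per well, exposed 96 h at 37C to a dilution series. Viability read by CellTiter-Glo luminescence, normalized to DMSO and empty wells; activity summarized as Z-AUC.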

[11] = measured here: PEO1 parental Z-AUC

Sequence of Nuclear receptor subfamily 1 group I member 2 (Homo sapiens) (O75469 whole entry, looked up): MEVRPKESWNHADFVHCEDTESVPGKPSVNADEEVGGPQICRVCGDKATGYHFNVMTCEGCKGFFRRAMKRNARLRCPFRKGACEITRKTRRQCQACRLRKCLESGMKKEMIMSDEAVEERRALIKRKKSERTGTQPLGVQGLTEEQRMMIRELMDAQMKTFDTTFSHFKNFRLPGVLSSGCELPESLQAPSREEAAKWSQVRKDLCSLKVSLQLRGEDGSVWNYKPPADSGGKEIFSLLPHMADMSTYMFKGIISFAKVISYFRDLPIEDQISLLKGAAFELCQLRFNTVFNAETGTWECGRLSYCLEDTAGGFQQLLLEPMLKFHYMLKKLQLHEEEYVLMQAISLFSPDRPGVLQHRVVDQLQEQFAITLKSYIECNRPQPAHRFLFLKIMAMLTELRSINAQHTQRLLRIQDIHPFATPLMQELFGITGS
Sequence of Cytochrome P450 1A2 (Homo sapiens) (P05177 whole entry, looked up): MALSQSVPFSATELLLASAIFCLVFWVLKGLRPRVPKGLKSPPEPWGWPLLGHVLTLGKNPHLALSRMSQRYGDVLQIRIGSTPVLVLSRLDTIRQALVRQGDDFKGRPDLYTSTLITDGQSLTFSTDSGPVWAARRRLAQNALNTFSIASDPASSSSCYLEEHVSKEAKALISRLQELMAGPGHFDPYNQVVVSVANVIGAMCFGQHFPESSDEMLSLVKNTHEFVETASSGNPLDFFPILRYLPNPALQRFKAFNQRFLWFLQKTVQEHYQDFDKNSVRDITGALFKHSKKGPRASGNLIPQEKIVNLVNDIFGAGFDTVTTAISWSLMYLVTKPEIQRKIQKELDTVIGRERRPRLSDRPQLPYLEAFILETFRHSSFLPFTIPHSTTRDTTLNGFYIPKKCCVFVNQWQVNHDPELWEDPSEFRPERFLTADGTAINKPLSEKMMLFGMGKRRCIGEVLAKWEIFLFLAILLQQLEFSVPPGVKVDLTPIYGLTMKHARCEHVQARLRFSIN

NC(=O)c1cnccn1
outcome [1]: inactive
outcome [2]: inactive
max response [3]: 0.688% (inactive)
outcome [4]: inactive
outcome [5]: inactive
outcome [6]: inactive
outcome [7]: inactive
z-score ([8]; TFE3-RCC UOK109 viability, measured here: UOK109 Z-AUC): 0.906
z-score ([8]; TFE3-RCC viability, measured here: UOK124 Z-AUC): 0.826
z-score ([8]; TFE3-RCC viability, measured here: UOK145 Z-AUC): 0.673
activity, negative = inhibition ([9]; parasite line A): 13.8% (inactive)
activity, negative = inhibition ([9]; parasite line B): 12.8% (inactive)
Potency (3D7): inactive
Potency (7G8): inactive
Potency (AA1029): inactive
Potency (AS120): inactive
Potency (ATS189): inactive
Potency (ATS95): inactive
Potency (C2A): inactive
Potency (CP185): inactive
Potency (CP191): inactive
Potency (CP192): inactive

Cc1cc(Nc2nc(N[C@@H](C)c3ncc(F)cn3)ncc2Cl)n[nH]1
Potency [10]: 12.3 µM (active)

Cn1c(=O)c(F)c(Nc2ccc(I)cc2F)c2c(=O)n(C[C@@H](O)CO)cnc21
Potency [10]: 0.123 µM (active)

Cc1cc([C@@H](C)Nc2ccccc2C(=O)O)c2nc(N3CCOCC3)cc(=O)n2c1
Z-AUC [10]: 0.266 (inactive)
Z-AUC [10, 11]: 0.877
Z-AUC ([10]; measured here: PEO4 Z-AUC): 0.854

CCn1c(-c2nonc2N)nc2cnc(Oc3cccc(NC(=O)c4ccc(OCCN5CCOCC5)cc4)c3)cc21
Z-AUC [10]: 0.926 (inactive)
Z-AUC [10, 11]: 0.828
Z-AUC ([10]; measured here: PEO4 Z-AUC): 0.912

O=c1ncn2nc(Sc3ccc(F)cc3F)ccc2c1-c1c(Cl)cccc1Cl
Z-AUC [10]: -0.105 (inactive)
Z-AUC [10, 11]: 0.606
Z-AUC ([10]; measured here: PEO4 Z-AUC): 0.747

CC(=O)NC(C)c1ccc(Oc2ccc(OC(C)C)cc2)cc1 (configuration not stated)
Z-AUC [10]: 0.0363 (inactive)
Z-AUC [10, 11]: 0.0694
Z-AUC ([10]; measured here: PEO4 Z-AUC): -0.363

Cn1cnc2c(F)c(Nc3ccc(Br)cc3Cl)c(C(=O)NOCCO)cc21
Z-AUC [10]: 0.189 (inactive)
Z-AUC [10, 11]: 0.0472
Z-AUC ([10]; measured here: PEO4 Z-AUC): -0.246

CNC(=O)c1ccc(N2C(=S)N(c3ccc(C#N)c(C(F)(F)F)c3)C(=O)C2(C)C)cc1F
Z-AUC [10]: 0.0364 (inactive)
Z-AUC [10, 11]: 0.676
Z-AUC ([10]; measured here: PEO4 Z-AUC): 0.909

CC(C)(N)C(=O)N[C@H](COCc1ccccc1)C(=O)N1CCC2(CC1)CN(S(C)(=O)=O)c1ccccc12
Z-AUC [10]: 1.64 (inactive)
Z-AUC [10, 11]: 1.18
Z-AUC ([10]; measured here: PEO4 Z-AUC): 1.52

Cc1ccc(NC(=O)c2cccc(C(C)(C)C#N)c2)cc1Nc1ccc2ncn(C)c(=O)c2c1
Z-AUC [10]: 0.851 (inactive)
Z-AUC [10, 11]: 0.186
Z-AUC ([10]; measured here: PEO4 Z-AUC): 0.24

Cc1cc(-c2ccc(CC(=O)Nc3ccc(-c4cccnc4)cc3)cc2)ccn1
Z-AUC [10]: 1.38 (inactive)
Z-AUC [10, 11]: 0.679
Z-AUC ([10]; measured here: PEO4 Z-AUC): 0.307

CN(C)C(=O)c1ccc(S(=O)(=O)c2ccc(NC(=O)[C@@](C)(O)C(F)(F)F)c(Cl)c2)cc1
Z-AUC [10]: 0.422 (inactive)
Z-AUC [10, 11]: -0.221
Z-AUC ([10]; measured here: PEO4 Z-AUC): 0.763

Cc1cccc(-c2nn(C(=S)Nc3ccccc3)cc2-c2ccnc3ccccc23)n1
Z-AUC [10]: 0.884 (inactive)
Z-AUC [10, 11]: 0.402
Z-AUC ([10]; measured here: PEO4 Z-AUC): 0.406

CCCCCCCc1ccc(CCc2cccc(O)c2C(=O)O)cc1
Z-AUC [10]: 1.13 (inactive)
Z-AUC [10, 11]: 0.41
Z-AUC ([10]; measured here: PEO4 Z-AUC): 0.518

COc1ccccc1-c1cccc(-c2c(O)c3cc(C#N)c(Cl)cc3[nH]c2=O)c1
Z-AUC [10]: 0.395 (inactive)
Z-AUC [10, 11]: 0.311
Z-AUC ([10]; measured here: PEO4 Z-AUC): 0.381

CCn1c(-c2nonc2N)nc2c(C#CC(C)(C)O)ncc(OC[C@H]3CCCNC3)c21
Z-AUC [10]: 1.22 (inactive)
Z-AUC [10, 11]: 0.92
Z-AUC ([10]; measured here: PEO4 Z-AUC): 1.41

COc1cc(F)c(F)c(Nc2ccc(I)cc2F)c1NS(=O)(=O)C1(C[C@H](O)CO)CC1
Potency [10]: 2.45 µM (active)
Z-AUC [10, 11]: -1.43
Z-AUC ([10]; measured here: PEO4 Z-AUC): -1.19

CCCS(=O)(=O)Nc1ccc(F)c(C(=O)c2c[nH]c3ncc(Cl)cc23)c1F
Z-AUC [10]: -0.11 (inactive)
Z-AUC [10, 11]: 0.791
Z-AUC ([10]; measured here: PEO4 Z-AUC): 0.927
